Most compounds without a hit are left out; they make up all but 2.1% or so of the library.
PvdQ acylase: blocks Pseudomonas aeruginosa PvdQ acylase activity; purified PvdQ acylase, fluorescence plate reader; inhibition, % at 10 µM; 340,000 compounds, 0.063% hits; in the data active = inhibition above about 30%, passing the limit was not always enough
Ecoli rRNA inh: inhibits bacterial ribosomal RNA function over humanized ribosomes; AID 720706; GFP signal change (wild-type ribosome), % (no concentration beside the values); 350,000 compounds, 1.6% hits; E. coli WT GFP vs humanized-ribosome RFP mutants, fluorescence, 24 h; hits give low values; DMSO median 0, no signal -100;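 active = significant combined selectivity score with lowered wild-type GFP, culture density cut under 30%, mutant RFP and density less affected; inactive = any of these conditions unmet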
ERAP1 HTS inh: ERAP1 (human) enzyme inhibition | Q9NZ08 | recombinant ERAP1, Leu-AMC fluorescence, 60 min | inhibition, % at 10.7 µM | 340,000 compounds, 0.15% hits;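 active = mean replicate inhibition of at least 30%, or all replicates individually reaching that 30% level; inactive = mean below 30% and not every replicate reaching it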
Target sequence (Q9NZ08 whole entry, looked up): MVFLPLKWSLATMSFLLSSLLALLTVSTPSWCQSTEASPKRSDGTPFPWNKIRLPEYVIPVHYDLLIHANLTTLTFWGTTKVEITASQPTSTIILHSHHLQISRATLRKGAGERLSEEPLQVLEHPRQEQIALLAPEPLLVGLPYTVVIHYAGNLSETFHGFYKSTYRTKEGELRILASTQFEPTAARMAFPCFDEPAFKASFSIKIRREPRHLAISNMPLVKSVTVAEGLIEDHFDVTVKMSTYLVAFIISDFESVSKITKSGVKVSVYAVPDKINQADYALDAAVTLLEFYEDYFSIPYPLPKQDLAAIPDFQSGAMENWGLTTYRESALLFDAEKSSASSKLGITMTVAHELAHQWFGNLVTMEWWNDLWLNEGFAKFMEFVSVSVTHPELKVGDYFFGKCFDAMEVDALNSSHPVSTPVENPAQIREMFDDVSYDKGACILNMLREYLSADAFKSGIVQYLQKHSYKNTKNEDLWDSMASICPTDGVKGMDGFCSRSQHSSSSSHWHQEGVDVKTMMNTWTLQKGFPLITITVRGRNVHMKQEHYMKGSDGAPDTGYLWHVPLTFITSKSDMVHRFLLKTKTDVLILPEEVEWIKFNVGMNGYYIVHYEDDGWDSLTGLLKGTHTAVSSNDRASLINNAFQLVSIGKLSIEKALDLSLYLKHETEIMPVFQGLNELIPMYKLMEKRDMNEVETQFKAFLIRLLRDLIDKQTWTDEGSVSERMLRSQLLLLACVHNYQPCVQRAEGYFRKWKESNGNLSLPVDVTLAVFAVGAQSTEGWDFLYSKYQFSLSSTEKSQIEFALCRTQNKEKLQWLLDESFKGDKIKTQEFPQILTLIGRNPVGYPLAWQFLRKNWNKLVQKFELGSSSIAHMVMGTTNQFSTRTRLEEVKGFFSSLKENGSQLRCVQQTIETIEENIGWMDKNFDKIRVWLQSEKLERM
ARNT-TACC3 inh: disruptors of human ARNT/TACC3 interaction | Q9Y6A5 | AlphaScreen His-ARNT PAS-B/GST-TACC3 binding, luminescence; TACC3 fragment carries E629A point mutation | inhibition, % at 9.99 µM | 390,000 compounds, 0.66% hits | AID 623870;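 active = mean inhibition of replicates at least 50% and at least half of replicates each reaching 50%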
F508del corr: correctors of CFTR F508del function in bronchial epithelial cells. AID 720511. 350,000 compounds, 0.36% hits. CFBE cells, YFP halide quenching; stimulated with forskolin plus potentiator P3; % fluorescence drop versus neutral controls. activity (quench increase), % at 7.58 µM;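 active = mean added fluorescence quench of at least 8% versus neutral control, with both replicates also reaching 8%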;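 note: cells transiently co-express mutant CFTR-F508del with the halide-sensitive YFP; corrector assay measuring rescue of mutant channel to the surface after 24 h compound exposure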
A number is an active result; i = inactive; nt = no result shown.

SMILES | PvdQ acylase | Ecoli rRNA inh | ERAP1 HTS inh | ARNT-TACC3 inh | F508del corr
CC(=O)NCCc1nc2ccccc2n1CCOc1cccc(C)c1 | i | -28 | nt | i | i
C[C@@H]1CN([C@@H](C)CO)C(=O)c2cc(NS(=O)(=O)c3ccc(F)cc3)ccc2O[C@@H](C)CCCCO[C@H]1CN(C)C(=O)Cc1ccccc1 | nt | i | nt | i | i
C[C@H](CO)N1C[C@H](C)[C@@H](CN(C)C(=O)CN(C)C)Oc2ncc(C3=CCCC3)cc2C1=O | nt | i | i | i | i
CCN1C(=O)C(CC(=O)Nc2ccc(OC)cc2)N(CCCN2CCN(c3ccc(OC)cc3)CC2)C1=S (stereo not given) | i | -19.8 | i | i | i
Cc1noc(C)c1C(c1ccccc1)c1ccccc1 | i | -46.6 | i | i | i
CCN(CC)c1ccc(C(=O)NNC(=O)CCl)cc1 | i | i | i | i | i
Cc1ccc2nc3c(cc(C(N)=S)c(=N)n3CCCOC(C)C)c(=O)n2c1 | i | i | 33.3 | i | i
Cn1ccc2c(-c3ccc(CO)cc3)cc3c(c21)C1CCC3C1 (stereo not given) | nt | -30.4 | nt | nt | i
COc1cccc(CNC(=O)C[C@H]2C=C[C@H](NS(=O)(=O)c3ccccc3OC)[C@H](CO)O2)c1 | nt | i | i | i | i
Nc1nc(SCC(=O)Nc2cccc(Oc3ccccc3)c2)n[nH]1 | i | -23.9 | i | nt | i
O=C(N/N=C/c1ccccc1C(F)(F)F)c1ccc2nc[nH]c2c1 | i | -24.9 | i | i | i
Cc1noc(C)c1NC(=O)N(C)C[C@@H]1OCCCC[C@@H](C)Oc2ccc(NC(=O)Nc3ccc(C(F)(F)F)cc3)cc2C(=O)N([C@@H](C)CO)C[C@H]1C | nt | i | i | i | i
Cc1csc(NC(=O)CSc2ccccc2F)n1 | i | i | i | i | i
Cc1noc(NS(=O)(=O)c2ccc(N/C=C\C(=O)c3ccccc3)cc2)c1C | i | i | i | i | 12
Cc1ccc2nc(-c3cccc(N)c3)oc2c1 | i | i | i | i | i
COc1ccccc1CNC(=O)CSc1ccc(-c2cccs2)nn1 | i | -25.3 | i | i | i
O=c1oc(-c2ccc(F)cc2)nc2ccsc12 | 70 | nt | nt | nt | nt
COc1ccc(S(=O)(=O)Nc2ccc3c(c2)C(=O)N([C@H](C)CO)C[C@@H](C)[C@@H](CN(C)Cc2ccc(C(F)(F)F)cc2)O3)cc1 | nt | i | i | i | 9.2
Nc1nc(SCC(=O)Nc2ccc(Oc3ccccc3)cc2)n[nH]1 | i | nt | nt | i | nt
Cc1ccc(Nc2nc(N)nc(CN3CCCCCC3)n2)cc1 | i | nt | nt | 50 | nt
O=c1oc(-c2ccccc2Cl)nc2ccsc12 | i | nt | nt | nt | nt
CCCC(=O)Nc1ccc2c(c1)C(=O)N(C)C[C@H](OC)[C@@H](C)CN(Cc1ccccn1)[C@H](C)CO2 | nt | i | i | i | i
C[C@H](CO)N1C[C@H](C)[C@H](CN(C)Cc2ccc(-c3ccccc3)cc2)Oc2ccc(NC(=O)Cc3ccccc3)cc2C1=O | nt | i | nt | nt | i
C[C@H](O)C#Cc1ccc([C@@H]2[C@H]3CN(CC4CCOCC4)CCCCN3[C@H]2CO)cc1 | nt | i | i | i | i
O=C(/C=C/c1ccccc1)NC(=S)NNC(=O)c1cccnc1 | i | nt | nt | i | nt
SMILES | PvdQ acylase | Ecoli rRNA inh | ERAP1 HTS inh | ARNT-TACC3 inh | F508del corr
O=C(N/N=C/c1ccco1)c1ccc2nc[nH]c2c1 | i | i | i | i | i
CCOc1ccc(NC(=O)CN(c2ccc([N+](=O)[O-])cc2)S(=O)(=O)c2ccccc2)cc1 | i | i | i | i | 15
O=c1c(OC2OC(CO)C(O)C(O)C2O)c(-c2ccc(O)c(O)c2)oc2cc(O)cc(O)c12 (stereo not given) | i | i | 56 | i | i
O=C(O)/C=C/C(=O)Nc1ccc(C(=O)c2ccccc2)cc1 | i | i | i | i | i
O=S(=O)(c1ccccc1)N1CC[C@@H]2[C@H]1c1cc(Br)ccc1N[C@@H]2CO | nt | i | i | i | i
CC=Cc1ccc2n(c1=O)C[C@H]1[C@H](CO)[C@@H](C(=O)NCC3CC3)N(Cc3cccnc3)[C@@H]21 (mixture of isomers) | nt | i | i | i | i
CCN(CC)CCC(c1ccc(N(C)C)cc1)c1c(O)cc(OC)cc1OC (stereo not given) | i | nt | nt | 30 | i
CCOc1ccc(NC(=S)NNC(=O)c2ccc(Br)cc2)cc1 | i | -14.9 | i | i | i
CCOC(=O)c1sc(NC(=O)C2CCCCC2)nc1C | i | -30 | i | i | i
CC(=O)Nc1cccc(NC(=O)CSc2ccc(-c3cccnc3)nn2)c1 | i | -26.2 | i | i | i
Cc1ccc2[nH]c3c(c2c1)CCCC3=O | i | nt | nt | i | nt
